# In all, about 420,000 compounds went through this assay and about 50,000 (12%) were called active. Not shown: some 26% with an inconclusive outcome. Calls follow the shape of the dose curve; as a rule, active = well fitted inhibition curve with a large enough effect; inconclusive = small, poorly fitted or top-dose-only effect; inactive = flat fitted curve, though single readings scatter. Shown is part of a subset that was picked to be rich in actives. Where a call stands in place of a potency, no number is given.
# Assay: qHTS for Inhibitors of human tyrosyl-DNA phosphodiesterase 1 (TDP1): qHTS in cells in presence of CPT; also: nearly all actives have a fitted effect of over 55% in size
# Settings: chicken DT40 Tdp1-/-;hTDP1 cells + 20 nM CPT, ATP luminescence, 48 h; series mostly up to 46.2 µM
# How it was run: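 Chicken DT40 Tdp1-/- cells complemented with human TDP1, 400 cells/well, exposed to compounds plus 20 nM camptothecin for at least 48 h at 37 C; viability read as ATP content by CellTiter-Glo luminescence.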
# Potency is read from the fitted curve at half-maximal effect.
row,SMILES,Potency
1,Cc1nn2c(=O)cc(COC(=O)CNC(=O)c3ccc(F)cc3)nc2s1,inactive
2,O=C(Cc1c[nH]c2ccccc12)N/N=C/c1cccc(F)c1,inactive
3,Cc1cccc(NC(=O)C2CC(=O)OC23CCCC3)c1 (stereo not drawn),inactive
4,Cc1ccccc1-n1cc(CNC(=O)C2CCC(=O)N(C3CC3)C2)cn1 (stereo not drawn),inactive
5,Cc1ccc(O)c(NC(=O)c2cc(-c3ccco3)on2)c1,inactive
6,O=C(CN1CCN(C2CCCCC2)CC1)Nc1ccccc1N1CCCCC1,29.1 µM (active)
7,Cc1cc(C)c2nc(N3CCC(C(=O)NCCN4CCOCC4)CC3)sc2c1,inactive
8,O=C(Nc1nnc(SCc2ccc(Cl)cc2Cl)s1)C1COc2ccccc2O1 (stereo not drawn),inactive
9,CCCOc1ccc(C2NC(=O)NC(c3ccccc3)=C2C(C)=O)cc1OCC (stereo not drawn),23.1 µM (active)
10,CCN(CC)c1ccc(NC(=O)c2ccc(Cl)nc2)cc1,2.91 µM (active)
11,Cc1cc(/C=C2/NC(=O)NC2=O)c(C)n1-c1cccnc1,inactive
12,O=C(COC(=O)COc1ccccc1F)Nc1cccc(S(=O)(=O)N2CCCCC2)c1,inactive
13,COc1ccc(S(=O)(=O)Nc2ccc3oc(C)c(C(C)=O)c3c2)cc1,3.26 µM (active)
14,O=C(C1CCN(Cc2ccc(Cl)cc2)CC1)N1CCN(Cc2ccc3c(c2)OCO3)CC1,23.1 µM (active)
15,CCc1[nH]nc(C(=O)N2CCCC(CNS(=O)(=O)c3cccs3)C2)c1C (stereo not drawn),inactive
16,CCOC(=O)c1c(NC(=O)c2ccc(Br)o2)sc2c1CCCC2,inactive
17,O=c1cc(-c2ccccc2)n2c(SCc3ccccc3)nnc2[nH]1,inactive
18,O=C(Nc1ccc(OCCO)cc1)c1csc([C@H]2C[C@H](O)[C@@H](CO)O2)n1,inactive
19,O=C(Nc1ccccc1N1CCOCC1)c1ccc(OCc2cscn2)cc1,inactive
20,O=C(NC1CCC(O)CC1)c1ccccc1OCc1ccc(F)cc1 (stereo not drawn),inactive
21,CCOc1ccc(N2CC(C(=O)NCc3ccccn3)CC2=O)cc1 (stereo not drawn),inactive

row,SMILES,Potency
1,CC(CNC(=O)c1ccc(N)cc1)NC(=O)c1ccc(N)cc1 (stereo not drawn),inactive
2,CCC(C)N1C(=S)SC(C)(C)C1N(O)C(=O)NC1CCCCC1 (stereo not drawn),inactive
3,COC(=O)Cc1nc2c(N)nc(N)nc2[nH]c1=O,inactive
4,COCC1CCN(C(=O)c2ccc3oc(Cc4ccccc4)nc3c2)C1 (stereo not drawn),inactive
5,Cc1[nH]n(-c2ccccc2)c(=O)c1N=Nc1ccccc1C(=O)N1CCCCC1,inactive
6,COc1cccc(/C=C/c2ccc3ccccc3n2)c1OC(C)=O,inactive
7,CCCCn1c(N)c(N(CC(C)C)C(=O)c2ccc(Br)o2)c(=O)[nH]c1=O,inactive
8,O=C(NCC1CCCO1)c1cc2c([nH]c3ccccc32)c(-c2ccc(F)cc2)n1 (stereo not drawn),2.06 µM (active)
9,COc1ccc(OC)c(S(=O)(=O)Nc2c(C)nn(C)c2C)c1,inactive
10,COc1ccc2[nH]c3c(C)c4cc[n+](C)cc4c(C)c3c2c1,0.259 µM (active)
11,COc1ccc(-c2c(-c3ccc(OC)cc3O)nc(C)nc2C(F)(F)F)cc1,inactive
12,c1ccc(C[C@H]2CNCCN2CCC23CC4CC(CC(C4)C2)C3)cc1,10.3 µM (active)
13,CC1CCN(C(=O)c2ccccc2NC(=O)Cc2ccccc2)CC1,inactive
14,O=C(/C=C/c1ccccc1)Nc1nnc(SCC(=O)c2ccc3ccccc3c2)s1,inactive
15,Cn1nc(C(F)(F)F)c(C(=O)Nc2cccc(C(F)(F)F)c2)c1SCc1ccc(Cl)cc1,16.4 µM (active)
16,CCSc1nnc(NC(=O)c2cc(=O)c3cc(C)c(C)cc3o2)s1,inactive
17,C/C(CC(=O)Nc1cccc(F)c1)=N\NC(=O)C(=O)NC1CCCCC1,inactive
18,CC/C(O)=C1\C(=O)CC(C)(C)CC1=NCCc1nc2ccccc2[nH]1,23.1 µM (active)
19,CCCc1nn2c(=O)cc(COC(=O)c3ccc(NC(=O)C(C)Oc4ccccc4)cc3)nc2s1 (stereo not drawn),inactive
20,CNC(=O)C[C@H]1C(=O)N(Cc2ccccc2)C[C@@H]1CSC,inactive
21,COc1ccc(CCNC(=O)C(=O)NCc2ccccc2C)cc1OC,inactive

row,SMILES,Potency
1,CCCOc1ccc(/C(O)=C2/C(=O)C(=O)N(CCN(C)C)C2c2ccc(OC)c(OC)c2)cc1 (stereo not drawn),inactive
2,COc1ccccc1Nc1nnc(SC(C)C(=O)NC2CC2)s1 (stereo not drawn),inactive
3,FCOC(C(F)(F)F)C(F)(F)F,inactive
4,CC(c1ccccn1)N(CCN(C)C)C(=S)Nc1ccccc1F (stereo not drawn),inactive
5,O=C(Nc1ccc2c(c1)OCO2)c1ccc(N2C(=O)c3ccccc3C2=O)cc1,inactive
6,CCc1ccc(-n2c(=S)sc3c(=O)n(-c4ccccc4OC)c(=S)[nH]c32)cc1,inactive
7,O=C1CCCC(O)=C1N=Nc1ccc2ncsc2c1,inactive
8,COc1ccc(SCc2cc(=O)c3ccc(C)c(C)c3[nH]2)cc1,inactive
9,Cc1oc(-c2cccc(NC(=O)c3ccccc3)c2)nc1CNC(=O)c1cnc2ccccn2c1=O,inactive
10,O=C(c1cccc(Cl)c1)N1CCN(CCc2ccncc2)CC1,inactive
11,CCCCOCCCNC(=O)C[C@@H]1C[C@@]2(C(=O)OCC)CCCC=C2N(CCC2=CCCCC2)C1=O,13 µM (active)
12,CCOC(=O)/C=C/CN(C(=O)OC(C)(C)C)S(=O)(=O)N1CC=CC1,inactive
13,FC(F)(F)c1nnc2c3ccccc3c(Cl)nn12,5.17 µM (active)
14,COCCCNC(=O)CSc1nc2ccc(N3CCOCC3)cc2c(=O)n1CCc1ccccc1,16.4 µM (active)
15,O=C(CNC(=O)COc1ccccc1)NCCc1ccccn1,inactive
16,COc1cccc(C(=O)Nc2ccc(N3CCN(C(=O)c4ccco4)CC3)cc2)c1,14.6 µM (active)
17,CCc1nccn1S(=O)(=O)c1cc(Br)ccc1Br,inactive
18,CCOc1ccc(NC(=O)c2ccc(NC(=O)CN3C(=O)C(=O)N(CC(C)C)C3=O)cc2)cc1,inactive
19,Cc1ccccc1C(=O)Nc1ccccc1Sc1ccccc1,inactive
20,O=C(O)c1cccc(NC(=O)c2cc(-c3cccc(Cl)c3)nc3ccccc23)c1,inactive
21,C[N+](C)(C)CCNC(=O)c1c[nH]c2ccccc12,inactive
